Records with an inconclusive call do not appear. Active and inactive are the calls of the source. Calls come from the whole dose curve; as a rule, active = well fitted curve in the direction sought with a large enough effect; inconclusive = small, poorly fitted or top-dose-only effect, or another doubt; inactive = no such curve, though single readings can be large; an effect the other way counts as inactive or inconclusive.
Columns and labels:
[1] = MultiTox-Fluor Cytotoxicity Assay - LYMP1-001 - Live Cells (AID 947)
[2] = Cell Viability - LYMP1-002 - Assay at 16 hr (AID 948)
Summary of the method: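 Acute cytotoxicity is scored as a concentration-dependent fall in intracellular ATP in a human lymphoblastoid line (LYMP1-002) after 16 hr compound exposure at 37 C, measured by luciferase luminescence.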

[3] = MultiTox-Fluor Cytotoxicity Assay - LYMP1-002 - Live Cells (AID 955)
Summary of the method: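 After 16 h compound exposure at 37 C, live LYMP1-002 lymphoblastoid cells (2500/well) were quantified by cleavage of cell-permeant GF-AFC substrate, read at 405/510 nm after 60 min. Concentration-response fitted with Hill equation for AC50.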

[4] = MultiTox-Fluor Cytotoxicity Assay - LYMP1-002 - Dead Cells (AID 960); note: nearly all actives have a fitted effect of over 60% in size
Summary of the method: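 Dead-cell fluorescence (Ex/Em 485/520) after 16 h compound exposure at 37 C of LYMP1-002 lymphoblastoid cells in complete medium; AC50 by Hill equation, with data scaled between DMSO and 15 uM tetraoctylammonium bromide.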

[5] = MultiTox-Fluor Cytotoxicity Assay - LYMP1-003 - Dead Cells (AID 961); note: nearly all actives have a fitted effect of over 70% in size
Summary of the method: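 LYMP1-003 human lymphoblastoid cells (2500/well) exposed to compound 16 h at 37 C in complete medium; dead-cell protease read with bis-AAF-R110 fluorescence (Ex/Em 485/520) after 60 min at room temperature. Normalized to DMSO and 15 uM tetraoctylammonium bromide; AC50 from Hill fit.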

[6] = MultiTox-Fluor Cytotoxicity Assay - LYMP1-003 - Live Cells (AID 962);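 note: cytotoxic hits lower the live-cell protease signal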
Summary of the method: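 Live-cell protease activity (GF-AFC substrate, 405/510 nm, 60 min at room temperature) after 16 h, 37 C compound exposure of human lymphoblastoid LYMP1-003 cells; concentration-response fitted to the Hill equation for AC50.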

[7] = Cell Viability - LYMP1-003 - Assay at 24 hr (AID 963)
Summary of the method: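 Concentration-response qHTS: ATP loss measured by CellTiter-Glo luminescence after 24 h compound exposure at 37 C. Cells were LYMP1-003 human lymphoblastoid, 2500 per well. AC50 derived via standard Hill equation modeling.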

[8] = Cell Viability - LYMP1-003 - Assay at 40 hr (AID 964); note: series mostly up to about 92 µM; nearly all actives have a fitted effect of over 60% in size
Summary of the method: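 Viability is taken as cellular ATP, read by CellTiter-Glo luminescence after 40 h of compound exposure at 37 C. Cells: human lymphoblastoid line LYMP1-003 at 2500/well; AC50 values derived by Hill-equation fitting of concentration-response data.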

[9] = Cell Viability - LYMP2-003 (AID 965);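 note: cells exposed to compounds for 24 h before reading; nearly all actives have a fitted effect of over 50% in size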
Summary of the method: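 Acute cytotoxicity is scored as a concentration-dependent drop in intracellular ATP, measured by luciferase luminescence in human lymphoblastoid cells treated for 24 hours at 37 C. AC50 values derive from Hill-equation modelling.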

[10] = Cell Viability - LYMP2-004 (AID 966); note: nearly all actives have a fitted effect of over 65% in size
Summary of the method: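 AC50 values come from Hill modelling of concentration-dependent loss of intracellular ATP, measured by CellTiter-Glo luminescence. Human LYMP2-004 lymphoblastoid cells (2500/well) were exposed to compound for 24 h at 37 C.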

[11] = Cell Viability - LYMP2-005 (AID 967); note: series mostly up to about 92 µM
Summary of the method: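 qHTS viability screen in LYMP2-005 cells: 24 h at 37 C with compound, ATP luminescence via CellTiter-Glo, AC50 from Hill curves.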

[12] = Cell Viability - LYMP2-009 (AID 968); note: series mostly up to about 92 µM; nearly all actives have a fitted effect of over 55% in size
[13] = Cell Viability - LYMP2-011 (AID 969); note: nearly all actives have a fitted effect of over 60% in size
Summary of the method: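 Cytotoxicity qHTS with ATP content as read-out: lymphoblastoid cells (2500/well) exposed to compound for 24 h at 37 C, then luciferase luminescence measured. Concentration-response data fitted with the standard Hill equation to give AC50.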

[14] = Cell Viability - LYMP2-013 (AID 970); note: series mostly up to about 92 µM; nearly all actives have a fitted effect of over 55% in size
Summary of the method: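 qHTS cytotoxicity: ATP-dependent luminescence (CellTiter-Glo, 30 min room temperature) read after 24 h compound exposure at 37 C of 2500 LYMP2-013 lymphoblastoid cells per well. Concentration-response fitted with Hill equation to give AC50.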

[15] = Cell Viability - LYMP2-015 (AID 971); note: nearly all actives have a fitted effect of over 55% in size
Summary of the method: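 Cytotoxicity readout: decrease in intracellular ATP (CellTiter-Glo luminescence) in 2500 LYMP2-015 lymphoblastoid cells/well after 24 h compound exposure at 37 C. Concentration-response data fitted with the standard Hill equation to give AC50.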

[16] = Cell Viability - LYMP2-017 (AID 972); note: series mostly up to about 92 µM; nearly all actives have a fitted effect of over 55% in size
Summary of the method: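 CellTiter-Glo luminescence (cellular ATP, 30 min RT) measured cytotoxicity after 24 hr compound treatment at 37 C. Cells were a human lymphoblastoid line, LYMP2-017, plated at 2500/well and incubated 5 hr first; concentration-response fitted with Hill equation for AC50.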

[17] = Cell Viability - LYMP2-019 (AID 973); note: nearly all actives have a fitted effect of over 55% in size
Summary of the method: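 AC50 values come from Hill-equation fits of luminescent intracellular ATP (CellTiter-Glo, 30 min, room temperature) following 24 h compound exposure at 37 C. Cells: LYMP2-019 lymphoblastoid line, 2500 per well, in complete culture medium.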

[18] = Cell Viability - LYMP2-021 (AID 974); note: nearly all actives have a fitted effect of over 55% in size
Summary of the method: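 AC50 values come from Hill-equation fits to CellTiter-Glo luminescence (ATP content), read after 24 hour compound exposure at 37 C of 2500 LYMP2-021 lymphoblastoid cells/well; tetraoctylammonium bromide as positive control.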

[19] = Cell Viability - LYMP2-023 (AID 975)
Summary of the method: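 Intracellular ATP, read by CellTiter-Glo luminescence, reports viability after 24 hr compound exposure at 37 C. 2500 lymphoblastoid cells/well (LYMP2-023) seeded 5 hr beforehand; Hill fits give AC50; positive control tetraoctylammonium bromide.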

Measured: Potency

O=C(Cl)c1cccc([N+](=O)[O-])c1
inactive: all assays above

CCOc1cc(OCC)c(C(C)=O)cc1OCC
not listed: [4] | [13]
inactive: all other assays above

O=C(O)c1ccc(Cl)c(Cl)c1
not listed: [10]
inactive: all other assays above

CC/C=C/C#N
inactive: all assays above

C=CCOC(=O)CCCCCCCC
not listed: [1] | [9] | [13] | [15]
inactive: all other assays above

CCc1ccccc1
not listed: [13] | [18]
inactive: all other assays above

CC/C=C1/OC(=O)c2ccccc21
not listed: [18]
inactive: all other assays above

CC(C)(C)c1ccc(OCC2CO2)cc1 (configuration not stated)
not listed: [13]
inactive: all other assays above

CCC(=O)/C=C/C1C(C)=CCCC1(C)C (configuration not stated)
not listed: [17] | [18]
inactive: all other assays above

C1CCCC1
not listed: [13]
inactive: all other assays above

CCOC(C)(C)C
not listed: [1] | [2] | [7] | [18]
inactive: all other assays above

CCCC(C)CO (configuration not stated)
not listed: [3]
inactive: all other assays above

NC(=O)NC(N)=O
not listed: [16]
inactive: all other assays above

Nc1c(Cl)cc(Cl)cc1Cl
not listed: [10]
inactive: all other assays above

CCC(C)(C)OC
not listed: [13]
inactive: all other assays above

CC(=O)c1ccccc1[N+](=O)[O-]
inactive: all assays above

S=C([S-])NCCNC(=S)[S-].[Zn+2]
not listed: [1] | [3] | [13] | [18]
inactive: all other assays above

Source: PubChem BioAssay (NCATS)
